Structures are written as SMILES. Activity calls are given as the source filed them. Rule for the calls: active = hit-call score of the fitted dose curve at least 0.9, where 1 is the maximum; inactive = score below 0.9.

This passage reports outcome results from PubChem BioAssay (EPA / NIEHS).

A short description of the assay: APR_HepG2_p53Act_1hr: Apredica 1-hour HepG2 Assay for p53 Activation (AID 2282671). The note with it: high-content imaging, actives raise or lower the signal. As for the experimental part: APR_HepG2_1hr is a cell-based, multiplexed-readout assay that uses HepG2, a human liver cell line, with measurements taken at 1 hour after chemical dosing in a 384-well plate.APR_HepG2_p53Act_1hr is one of 10 assay component(s) measured or calculated from the APR_HepG2_1hr assay. It is designed to make measurements of dna content, a form of viability reporter, as detected with fluorescence intensity signals by HCS Fluorescent Imaging technology.Data from the assay component APR_HepG2_p53Act_1hr was analyzed into 1 assay endpoint. This assay endpoint, APR_HepG2_p53Act_1hr, was analyzed with bidirectional fitting relative to DMSO as the negative control and baseline of activity. Using a type of viability reporter, measures of protein for gain or loss-of-signal activity can be used to understand the signaling at the pathway-level as they relate to the gene TP53. Furthermore, this assay endpoint can be referred to as a primary readout, because this assay has produced multiple assay endpoints where this one serves a signaling function. To generalize the intended target to other relatable targets, this assay endpoint is annotated to the dna binding intended target family, where the subfamily is tumor suppressor.
Cells were treated with dimethyl sulfoxide (DMSO) as a solvent control at a final concentration of 0.5% v/v or with compounds in DMSO with a resulting final DMSO concentration of 0.5% v/v. Compound treatment was done at concentrations of 0.39, 0.78, 1.56, 3.12, 6.24, 12.5, 25, 50, 100, and 200 uM in duplicate on each plate. Cells were treated with compounds for 1, 24, or 72 hr. Carbonyl […] m-chloro-phenylhydrazone (CCCP) and taxol were used as positive controls for mitochondrial function and cytoskeletal stability, respectively; DMSO served as the negative control for this experiment. Cells were fixed by the direct addition of 50 uL formaldehyde in Hank's Balanced Salt Solution (HBSS) to a final concentration of 3.7%. After incubation in the fixation medium for 30 min at room temperature (293-298 K), cells were rinsed twice with HBSS and treated with cell permeabilization buffer (16 uL of 0.5% Triton X-100) for 10 min at room temperature (293-298 K) before labeling. For mitochondrial membrane potential and mitochondrial measurements, pre-fixed cells were incubated with 50 uL of MitoTracker Red CMXRos (Invitrogen) at a concentration of 250 nM for 30 min before fixation. In the remaining cases, post-fixed cells were labeled by incubation with a multiplexed mixture of primary antibodies in HBSS for 60 min at room temperature (293-298 K) to detect immunoreactivity of c-Jun (1:500), phospho-histone H3 (1:100), phospho-histone H2A.x (1:200), p53 (1:400), alpha-tubulin (1:200) and Hoechst 33342 (2 ug/mL). Cells were labeled for multiplexed imaging on two separate plates: a) Hoechst 33342, MitoTracker Red, phospho-histone H3, and alpha-tubulin, and b) Hoechst 33342, phospho-histone H2A.x, and c-Jun. A final rinse with HBSS (50 uL) was performed before analysis. The primary and secondary antibodies for the proteins were phospho-histone H3 (rabbit anti-phospho-histone H3 and FITC-donkey anti-rabbit IgG), phospho-histone H2A.x (mouse anti-phospho-histone H2A.x and FITC-donkey anti-mouse IgG), c-Jun (rabbit anti-phospho-c-Jun and Cy3-donkey anti-rabbit IgG), p53 (sheep anti-p53 and Cy5-donkey anti-sheep IgG), alpha-tubulin (mouse anti-alpha-tubulin and Cy5-donkey anti-mouse IgG). These antibodies are available as the CellCiphr HepG2 assay kit (Millipore).Digital images of each well were captured using a Cellomics ArrayScan VTI (Thermo Scientific Cellomics) (0.8 NA objective, 0.63x optical coupler, and XF-93 filter set) at 20x magnification. The images were acquired using the autofocus feature of the ArrayScan instrument, which entails the following steps. First, the camera focuses on channel 1 (Hoechst 33342), where nuclei are identified. Second, a Z offset of 1 um is used for capturing mitochondria (MitoTracker Red). […]
With `CCN(Cc1c(F)cccc1Cl)c1c([N+](=O)[O-])cc(C(F)(F)F)cc1[N+](=O)[O-]`, the compound was classed as inactive. Then `CCCN(CCC)c1c([N+](=O)[O-])cc(C(F)(F)F)c(N)c1[N+](=O)[O-]`, with “inactive”; and `CCNc1nc(N)nc(Cl)n1`, with “inactive”. Then `CC1(C)C(C=C(Cl)Cl)C1C(=O)OCc1cccc(Oc2ccccc2)c1` (stereo not given), with “inactive”; and `CCCOC(=O)c1ccc(C(=O)OCCC)nc1`, with “inactive”.

For `CCCN(CCC)C(=O)SCC`, the compound was classed as inactive. Then `O=C(Nc1ccc([N+](=O)[O-])cc1Cl)c1cc(Cl)ccc1O`, with “inactive”. Then `CCC(O)=C1C(=O)CC(C(=O)O)CC1=O` (stereo not given), with “inactive”; and `CCCCC(CC)COC(=O)c1ccccc1C(=O)O` (stereo not given), with “inactive”; and `COc1nc(C)nc(NC(=O)NS(=O)(=O)c2ccccc2OCCCl)n1`, with “inactive”. With `COC(=O)CSc1cc(N=c2sc(=O)n3n2CCCC3)c(F)cc1Cl` the entry was “inactive”; with `C#CCOC(=O)[C@@H](C)Oc1ccc(Oc2ncc(Cl)cc2F)cc1`, “inactive”; with `OB(O)O`, “inactive”.

`COC(=O)c1ccccc1S(=O)(=O)NC(=O)Nc1nc(OC(F)F)cc(OC(F)F)n1`: the result was inactive. Then `CCOC(=O)[C@H](C)Oc1ccc(Oc2nc3ccc(Cl)cc3o2)cc1`, with “inactive”; and `COC(=O)c1ccc(CNS(C)(=O)=O)cc1S(=O)(=O)NC(=O)Nc1nc(OC)cc(OC)n1`, with “inactive”. Then `CCCOC(=O)NCCCN(C)C`, with “inactive”; and `CC(C)(C)[C@@H](O)[C@@H](Cc1ccc(Cl)cc1)n1cncn1`, with “inactive”.

Consider `COC(=O)c1ccccc1C(=O)O`, for which the outcome was inactive. Consider `Oc1ccc(C(c2ccc(O)cc2)C(Cl)(Cl)Cl)cc1`, for which the compound was classed as inactive. As to `COC(=O)c1cccc(C)c1S(=O)(=O)NC(=O)Nc1nc(OCC(F)(F)F)nc(N(C)C)n1`, the compound was called inactive. With `c1ccc(Nc2ccccc2)cc1` the entry was “inactive”; with `CCCCOC(=O)[C@@H](C)Oc1ccc(Oc2ccc(C(F)(F)F)cn2)cc1`, “inactive”; with `CSC(=O)c1cccc2nnsc12`, “inactive”. With `CCCCC(CC)CN1C(=O)C2C3C=CC(C3)C2C1=O` (stereo not given) the entry was “inactive”; with `COC(=O)c1c(Cl)nn(C)c1S(=O)(=O)NC(=O)Nc1nc(OC)cc(OC)n1`, “inactive”.

Take `CCCCCCC(C)OC(=O)COc1nc(F)c(Cl)c(N)c1Cl` (stereo not given): the compound was called inactive.

With `CN(C)C(=O)Nc1ccc(Cl)c(Cl)c1`, the compound was called inactive.

With `C=CCOC(Cn1ccnc1)c1ccc(Cl)cc1Cl` (stereo not given), the result was inactive. With `CCC(C)OC(=O)N1CCCCC1CCO` (stereo not given) the entry was “inactive”; with `CCOC(=O)COc1cc(-n2ncc(C(F)(F)F)c(C)c2=O)c(F)cc1Cl`, “inactive”; with `CCOC(=O)C(C)Oc1ccc(Oc2nc3ccc(Cl)cc3o2)cc1` (stereo not given), “inactive”. With `CCOC(=O)NCCOc1ccc(Oc2ccccc2)cc1` the entry was “inactive”. With `CC(C)(c1ccc(O)cc1)c1ccc(O)cc1` the entry was “inactive”; with `CCCCOC(=O)C(C)Oc1ccc(Oc2ccc(C(F)(F)F)cn2)cc1` (stereo not given), “inactive”; with `Cc1nn(C)c(Oc2ccccc2)c1C=NOCc1ccc(C(=O)OC(C)(C)C)cc1`, “inactive”. As for `O=C(O)C1(C(=O)Nc2ccc(Cl)cc2Cl)CC1`, the outcome was inactive. With `COCCO` the entry was “inactive”; with `COC(=O)c1ccc(I)cc1S(=O)(=O)NC(=O)Nc1nc(C)nc(OC)n1`, “inactive”. With `CCSC(=O)N(CC(C)C)CC(C)C` the entry was “inactive”.
